Sampled rows, rich in hits. Any-hit rate of the full collection: about 5.7%.
hgDAF-12 ag = agonists of H. glycines DAF-12 nuclear receptor; HEK293 GAL4-hgDAF12 UAS-luciferase reporter, agonist luminescence; normalized to butyrate control; activation, % at 6.8 µM; 370,000 tested, 1.8% active; AID 687014;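 active = activation above a cutoff set at the mean of all screened compounds plus 3 SD, cut at about 10% in these data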;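 note: 0% = DMSO wells and 100% = sodium butyrate wells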
hcDAF12 agonist = activates DAF-12 receptor from parasite H. contortus. HEK293 hcDAF-12 lit1-tk-luc reporter, luminescence; 0% DMSO, 100% Δ7-dafachronic acid. 370,000 tested, 1.4% active. activation, % at 6.8 µM;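 active = activation above the mean of all tested compounds plus 3 SD, cut at about 5.5% in these data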;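 note: 100% = response to 3 µM Δ7-dafachronic acid high control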
ssDAF-12 act = S. stercoralis DAF-12 activation, primary screen | HEK293 ssDAF-12/GRIP1 lit1-tk-luc reporter, luminescence; % of 3 µM dafachronic acid response | activation, % at 6.8 µM | 370,000 tested, 1% active | AID 652126;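 active = activation above the mean over all tested compounds plus 3 SD, cut at about 0.9% in these data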;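 note: 0% = DMSO-only wells and 100% = 3 µM delta7-dafachronic acid wells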
DAX1 inh-1 = inhibits human nuclear receptor DAX1; P51843; HEK293 Gal4-DAX1 luciferase reporter, luminescence; inhibition, % at 6.75 µM; 340,000 tested, 0.99% active; AID 504766;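 active = inhibition above the mean over all tested compounds plus 3 SD, cut at about 4.2% in these data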;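 note: 0% = DAX1-transfected cells with DMSO and 100% = empty-vector control cells with DMSO; inhibition shows as a rise in luminescence from relieved DAX1 repression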
DAX1 inh-2 = DAX1 (NR0B1) inhibition, primary screen. HEK293T StAR-luciferase reporter, SF-1/DAX-1 repression relief. inhibition, % at 6.8 µM. 370,000 tested, 1.1% active. AID 652010;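 active = inhibition above the mean over all tested compounds plus 3 SD, cut at about 3.6% in these data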;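 note: 0% = DAX-1 cells with DMSO and 100% = cells lacking DAX-1 with DMSO; higher inhibition means more luminescence from relief of DAX-1 repression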
AHR activator = human AHR activation; P35869; AHR-responsive luciferase reporter cells, luminescence; activation, % at 5 µM; 320,000 tested, 2.5% active; in the data active = activation above about 47%;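 note: 0% = vehicle wells and 100% = reference agonist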
Target sequence (P35869 whole entry, looked up): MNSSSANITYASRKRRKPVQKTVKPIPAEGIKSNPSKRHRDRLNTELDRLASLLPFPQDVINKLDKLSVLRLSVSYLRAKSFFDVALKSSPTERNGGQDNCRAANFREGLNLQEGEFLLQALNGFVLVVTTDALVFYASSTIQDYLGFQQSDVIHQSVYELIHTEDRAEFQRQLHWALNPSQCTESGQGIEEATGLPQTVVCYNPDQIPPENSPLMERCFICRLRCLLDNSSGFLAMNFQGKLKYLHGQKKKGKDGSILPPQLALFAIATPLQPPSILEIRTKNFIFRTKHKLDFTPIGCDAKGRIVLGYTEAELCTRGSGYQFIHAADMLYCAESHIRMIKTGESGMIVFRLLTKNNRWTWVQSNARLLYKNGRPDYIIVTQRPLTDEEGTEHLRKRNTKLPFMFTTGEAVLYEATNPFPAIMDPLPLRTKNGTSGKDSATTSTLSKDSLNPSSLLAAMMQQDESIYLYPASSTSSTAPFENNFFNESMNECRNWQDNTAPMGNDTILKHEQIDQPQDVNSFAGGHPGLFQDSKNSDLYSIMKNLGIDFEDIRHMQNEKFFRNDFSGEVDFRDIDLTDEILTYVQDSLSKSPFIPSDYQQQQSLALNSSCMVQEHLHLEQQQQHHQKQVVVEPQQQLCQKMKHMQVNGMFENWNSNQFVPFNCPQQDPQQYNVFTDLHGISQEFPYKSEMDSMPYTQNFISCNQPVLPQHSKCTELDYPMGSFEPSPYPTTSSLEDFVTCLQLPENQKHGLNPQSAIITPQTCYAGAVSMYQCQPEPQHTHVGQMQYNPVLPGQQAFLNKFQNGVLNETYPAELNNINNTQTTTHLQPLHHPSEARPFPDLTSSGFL
hgDAF12 ag = confirmation of H. glycines DAF-12 agonists | AID 743050 | HEK293 GAL4-hgDAF12 luciferase reporter, agonist mode; percent of butyrate response | activation, % at 6.8 µM | shares compounds with hgDAF-12 ag | 3,300 tested, 80% active;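 active = mean activation over triplicate wells above the hit cutoff derived from the earlier primary screen, cut at about 11% in these data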;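 note: 0% = DMSO low control and 100% = 2 mM sodium butyrate high control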
LXR ag 2 = counter-screen for DAF-12 agonists: agonists of human LXR-beta | shares compounds with hgDAF-12 ag | HEK293 Gal4-LXR luciferase reporter, 24 h | activation, % at 6.8 µM | 3,300 tested, under 10 active | AID 743051;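 active = mean activation of the triplicate above a set limit carried over from the primary screen, none filed active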
The depositor's hits bear a star; x = not tested or not shown.

SMILES	hgDAF-12 ag	hcDAF12 agonist	ssDAF-12 act	DAX1 inh-1	DAX1 inh-2	AHR activator	hgDAF12 ag	LXR ag 2
O=C(Nc1ccc(N2CCCCC2)cc1)c1cncc(Br)c1	15*	2	0	1	2	4	14*	1
CNS(=O)(=O)c1ccc(NC(=O)c2ccccn2)cc1	14*	3	0	1	1	-2	9	0
O=C(Nc1ccc2c(c1)Cc1ccccc1-2)NC1CCCCN(Cc2ccc(Cl)cc2)C1=O (stereo not drawn)	7	1	0	x	0	x	x	x
O=[N+]([O-])c1ccc(C2=NN(CCO)C(=Nc3ccc(OC(F)(F)F)cc3)SC2)cc1	-2	-2	0	-1	0	-1	x	x
COc1cccc(C2NC(=O)CCC2[N+](=O)[O-])c1OC (stereo not drawn)	-2	-2	-1	2	0	0	x	x
CCOc1ccc(-c2cnc3cccnn23)cc1	15*	4	0	x	4	x	11*	0
O=c1cc(-c2ccccc2)oc2cc(O)ccc12	15*	2	-1	2	4.5*	x	12*	1
Cc1ccc(/C=N/NC(=O)c2ccccn2)s1	15*	4	0	1	3	34	14*	1
Cc1ccc(C(=O)Nc2cc3c(cc2Cl)OCCCO3)cc1	17*	4	1	3	2	-3	13*	0
Cc1ccc(NC(=O)c2cc(-c3cccc(O)c3)on2)cc1C	14*	1	1.0*	2	3	4	14*	0
CC(=O)Nc1ccc(-c2csc(NCc3ccco3)n2)cc1	15*	2	-1	1	1	25	12*	0
O=C1CCN(S(=O)(=O)c2cc(C(F)(F)F)ccc2Cl)CC1	-1	-1	-1	0	0	3	x	x
O=C(NCc1cccnc1)c1cnn2ccccc12	1	-2	-1	1	0	14	x	x
CC(=O)N1CCc2ccccc2C1CC(=O)O (stereo not drawn)	3	2	-1	1	0	-1	x	x
O=C(Nc1ccc(N2CCCC2)cc1)c1ccc2ccccc2c1	16*	2	0	1	3	0	12*	1
O=C(CN1CCCCCC1)Nc1ccccc1	0	-2	-1	-1	0	-4	x	x
Cc1ccc(-c2cn3cccnc3n2)cc1	15*	2	-1	1	2	0	11*	0
O=C(NN1C(=O)c2ccccc2NC1c1ccco1)c1ccc([N+](=O)[O-])cc1 (stereo not drawn)	18*	1	-1	1	0	-1	0	0
COCCCn1cnc2oc3nc4ccccc4nc3c2c1=O	15*	6	0	1	3	10	19*	1
COc1ccccc1OCC(=O)Nc1nc(C)c(C)s1	14*	2	0	2	1	9	12*	1
Cc1cccc(C)c1NC(=O)C1(C)CSCC(=O)N1CC(C)C (stereo not drawn)	2	-3	-1	x	0	x	x	x
CN(C)c1cccc(C(=O)Nc2nc3ccccc3[nH]2)c1	15*	5	0	-3	2	-2	9	1
COc1ccc2c(c1OC)C(=O)OC2Nc1nc2ccccc2s1 (stereo not drawn)	1	2	-1	0	0	2	x	x
Nc1nc2ccccc2n1C(=O)CCc1ccccc1	14*	4	0	5.0*	1	39	18*	1
COc1ccc2nc(NC(=O)c3ccco3)sc2c1	6	4	-1	-3	1	-6	x	x
SMILES	hgDAF-12 ag	hcDAF12 agonist	ssDAF-12 act	DAX1 inh-1	DAX1 inh-2	AHR activator	hgDAF12 ag	LXR ag 2
O=C(NCCCN1CCOCC1)c1cc(-c2ccccc2)on1	26*	3	-1	3	1	11	27*	0
O=C(COc1ccccc1Cl)N1CCN(C(=O)c2ccco2)CC1	-1	-1	-1	0	0	-1	x	x
CCCC1(c2ccccc2)NC(=O)N(CC(=O)NCc2ccc(OC)cc2)C1=O (stereo not drawn)	-1	-2	-1	1	1	6	x	x
COc1ccc(/C=C/C(=O)NC2=NCCS2)c(OC)c1	14*	5	-1	x	x	x	15*	1
CCN=C1NC(c2cccc(F)c2)C(C(=O)OC)=C(C)N1Cc1ccccc1C(F)(F)F (stereo not drawn)	-1	0	-2	x	1	x	x	x
COCCNC(=O)/C(C#N)=C/c1cc(C)n(-c2ccc(C)cc2)c1C	22*	6.1*	0	0	3	19	15*	1
c1cnc(SCCOc2ccc3c(c2)CCC3)nc1	15*	4	0	7.6*	3.7*	2	17*	1
COc1ccc(-c2cc(NC(=O)Cc3c(C)[nH]c4ccccc34)ccc2Nc2cccnc2)cc1F	-1	4	0	x	1	x	x	x
O=c1cc(CN2CCN(S(=O)(=O)c3ccc4ccccc4c3)CC2)nc2sccn12	-1	-2	-2	1	0	0	x	x
CCOc1ccc(S(=O)(=O)N(C)c2ccc(OCC(=O)Nc3ccccc3F)cc2)cc1	-2	-1	-1	-1	-1	x	x	x
COc1ccccc1-c1cc(C(=O)N2CCOCC2)no1	17*	3	0	3	2	11	12*	0
O=c1/c(=C\c2ccc3c(c2)OCO3)sc2n1CCCN=2	19*	3	0	4.6*	3	-9	14*	1
O=C(/C=C/Nc1ccccc1O)c1ccco1	4	0	0	3	0	4	x	x
Nc1ccc(-c2nc3ncccc3o2)c(Cl)c1	18*	6.0*	0	5.6*	3	2	16*	1
CC(=O)Nc1ccc(S(=O)(=O)N[C@@H](C)C(=O)NC2CCCc3ccccc32)cc1 (stereo partly drawn)	1	0	0	0	0	10	x	x
O=C(c1cnsn1)N1CCC(CO)(Cc2cccc(F)c2)CC1	15*	3	0	2	2	-1	10	0
COc1cccc(NC(=O)Nc2ccc(C(C)(C)C)cc2)c1	18*	3	-1	0	1	x	11*	0
O=C1NC[C@H](CCCCN2CCN(CC3CCCCC3)C(=O)C2=O)N(Cc2ccccc2)C1=O	0	-2	-1	x	-1	x	x	x
O=C(OCC(=O)c1c[nH]c2ccccc12)c1ccc(OC(F)F)cc1	2	3	0	0	-1	x	x	x
O=C(COc1cc(F)ccc1[N+](=O)[O-])NCCN1C(=O)CSC1=O	23*	-2	-1	-1	0	4	-1	0
Cc1cc(O)ccc1Nc1cc(-c2cccc(N(C)C)c2)ncn1	14*	5.8*	1	x	4.2*	x	18*	1
